Compound activity: PubChem BioAssay, National Center for Advancing Translational Sciences (NCATS)
NPC1 promoter act: activates the NPC1 promoter; Huh7 NPC1 promoter luciferase reporter, 24 h; Potency, µM (doses to about 9.22 µM), usual class: activators; 320,000 compounds, 2.4% hits; note: nearly all actives have a fitted effect of over 60% in size
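NPC1 promoter–luciferase Huh7 cells; 24 h compound; luminescence.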
FLuc modulator: firefly luciferase modulation, counter-screen for miR-21 project; Potency, µM (top dose mostly 57.5 µM), actives largely listed as inhibitors; 360,000 compounds, 6.9% hits; purified FLuc, Km substrates, luminescence inhibition; P08659; AID 588342; note: nearly all actives have a fitted effect of over 55% in size
Target sequence (P08659 whole entry, looked up): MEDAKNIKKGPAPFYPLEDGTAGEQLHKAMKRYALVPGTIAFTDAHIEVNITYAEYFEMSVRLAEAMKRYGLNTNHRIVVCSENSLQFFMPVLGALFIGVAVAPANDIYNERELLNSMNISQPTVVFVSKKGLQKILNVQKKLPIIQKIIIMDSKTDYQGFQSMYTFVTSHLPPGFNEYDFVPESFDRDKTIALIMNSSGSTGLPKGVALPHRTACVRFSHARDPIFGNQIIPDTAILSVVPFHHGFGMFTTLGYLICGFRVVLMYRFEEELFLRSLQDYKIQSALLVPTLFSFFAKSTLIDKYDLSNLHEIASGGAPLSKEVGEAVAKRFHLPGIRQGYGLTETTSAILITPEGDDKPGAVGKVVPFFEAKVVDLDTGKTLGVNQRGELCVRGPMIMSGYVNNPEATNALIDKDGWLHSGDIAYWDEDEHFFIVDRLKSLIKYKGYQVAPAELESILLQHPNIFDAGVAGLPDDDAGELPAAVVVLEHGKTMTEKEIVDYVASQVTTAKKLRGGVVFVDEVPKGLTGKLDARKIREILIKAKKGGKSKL
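Purified P. pyralis luciferase, 10 nM final, with Km-level 10 uM D-luciferin and 10 uM ATP in 50 mM Tris acetate pH 7.5, 10 mM Mg acetate, 0.01% Tween-20, 0.05% BSA; 6-point qHTS titration about 60 µM downward; luminescence read.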
Luc counter: blocks Kinase-Glo luciferase, a counter-screen artifact. 200,000 compounds, 0.28% hits. AID 1379. Kinase-Glo luciferase, ATP luminescence, 8 min. Q27757. Potency, µM (titrated, usually from 38.3 µM), usual class: inhibitors; note: nearly all actives have a fitted effect of over 60% in size
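Substrate mix (final 50 mM imidazole pH 7.2, 50 mM KCl, 7 mM MgCl2, 10 uM ATP, 0.01% Tween 20, 0.05% BSA) plus pin-tool compound, then Kinase-Glo detection mix; 8 min ambient, luminescence read.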
SMN2 splice enh: enhancers of SMN2 splice variant expression; HEK293 SMN2-luciferase splicing reporter, luminescence, 30-36 h; Potency, µM (series often up to 46.1 µM), hits mostly activators; 210,000 compounds, 2.8% hits; note: nearly all actives have a fitted effect of over 55% in size
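HEK293 cells carry an SMN2 minigene-luciferase reporter in which exon 7 inclusion puts luciferase in frame. Cells were seeded at 2000 cells/well, attached for 10-12 hours, then exposed to compounds for 30-36 hours at 37C before ONE-Glo luminescence.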
ELG1 genotox: genotoxicity induction in ELG1-luciferase HEK293T cells; HEK293T ELG1-luciferase reporter, luminescence, 16 h; Potency, µM (doses to about 46 µM), hits mostly activators; 330,000 compounds, 1.3% hits; AID 504466; note: nearly all actives have a fitted effect of over 60% in size
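Reporter readout depends on ELG1 protein level, which increases with genetic stress. After 16 hr compound exposure at 37 °C, luciferase activity was quantified using ONE-Glo.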
Rab9 promoter act: Rab9 promoter activation | Huh7 Rab9 promoter-luciferase reporter, luminescence, 24 h | Potency, µM (titrated, usually from 9.22 µM), actives largely listed as activators | 320,000 compounds, 2.8% hits; note: nearly all actives have a fitted effect of over 60% in size
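Luminescence read-out: Huh7 cells stably expressing Rab9-luciferase, treated 24 h with compound at 37 °C, then lysed with luciferase reagent for 10 min at ambient before reading.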
Of the large screens only hits and unclear results are named; the others gave an inactive call. Rows were chosen to be rich in hits. Some 7.3% of all compounds tested hit in one or more screens of this group. Calls come from the whole dose curve; as a rule, active = well fitted curve in the direction sought with a large enough effect; inconclusive = small, poorly fitted or top-dose-only effect, or another doubt; inactive = no such curve, though single readings can be large; an effect the other way counts as inactive or inconclusive.

COC(=O)Nc1ccc(SCC(=O)c2ccccc2)cc1	FLuc modulator 19µM, Rab9 promoter act inconclusive
COc1cccc(N=Nc2ccc3cccnc3c2O)c1	FLuc modulator 8.5µM, ELG1 genotox 16µM (no result: Luc counter, SMN2 splice enh)
O=C(/C=C/c1ccc(F)cc1)c1ccc(N2CCOCC2)cc1	FLuc modulator 1.2µM (no result: Luc counter, SMN2 splice enh)
COc1cc(/C=C2/C(=O)N(c3ccc(C(=O)O)cc3)N=C2C)cc(OC)c1O	FLuc modulator inconclusive (no result: Luc counter, SMN2 splice enh)
O=C(CN1C(=O)c2ccccc2S1(=O)=O)c1ccc(F)cc1	NPC1 promoter act inconclusive, FLuc modulator 13µM, Rab9 promoter act inconclusive (no result: Luc counter, SMN2 splice enh)
Cc1cc2c(n1-c1ccc(C(=O)NCC(C)c3ccccc3)cc1)CCCC2 (stereo unspecified)	none (no result: NPC1 promoter act, Luc counter, SMN2 splice enh, ELG1 genotox, Rab9 promoter act)
Oc1ccc(/C=N/Nc2nc(-c3ccc(Cl)cc3)cc(C(F)(F)F)n2)cc1	FLuc modulator 27µM
COCC1CCN(C(=O)c2cc(COc3cc(C)c(Cl)c(C)c3)on2)C1 (stereo unspecified)	NPC1 promoter act inconclusive, FLuc modulator 17µM, Rab9 promoter act 4.5µM (no result: Luc counter, SMN2 splice enh)
Cn1c(N=Nc2ccc(N3CCOCC3)cc2)[n+](C)c2ccccc21	FLuc modulator 7.6µM, Luc counter 13µM
CCOC(=O)c1c(C)sc(-c2c(-c3ccc4c(c3)OCCO4)[nH]c3c2c(=O)n(C)c(=O)n3C)c1O	none (no result: NPC1 promoter act, Luc counter, SMN2 splice enh, ELG1 genotox, Rab9 promoter act)
Cc1nc(NC(=O)c2ccc(Cl)cc2)sc1Cc1ccc2c(c1)OCO2	FLuc modulator inconclusive
CN1/C(=C\C(=O)c2cccs2)C(C)(C)c2ccccc21	FLuc modulator inconclusive
COc1ccc(Cn2c(C3CC3)nc3ccc(NC(=O)c4ccco4)cc3c2=O)cc1	NPC1 promoter act 3.16µM, FLuc modulator 15.1µM, SMN2 splice enh inconclusive, ELG1 genotox inconclusive
CCc1cccc(CC)c1NC(=O)c1c(C)oc2ccc(O)c(CN3CCN(C)CC3)c12	none (no result: NPC1 promoter act, Luc counter, ELG1 genotox, Rab9 promoter act)
O=C(O)c1ccc2c(c1)OCO2	none (no result: NPC1 promoter act, FLuc modulator, ELG1 genotox, Rab9 promoter act)
Cc1nc(NC(=S)NC(=O)c2ccccc2)sc1C(=O)N(C)C	FLuc modulator inconclusive
Fc1ccccc1-c1nc(-c2ccccc2)no1	NPC1 promoter act 3.5µM, FLuc modulator 0.6µM, Luc counter inconclusive, SMN2 splice enh 11µM, ELG1 genotox inconclusive, Rab9 promoter act 2.8µM
CCc1cccc(C)c1NC(=O)c1cc(S(=O)(=O)N(C)Cc2ccccc2)ccc1F	none (no result: NPC1 promoter act, Luc counter, SMN2 splice enh, ELG1 genotox, Rab9 promoter act)
Cn1c(=O)c(C(=O)Nc2ccccc2S(N)(=O)=O)c(O)c2ccccc21	NPC1 promoter act inconclusive, FLuc modulator inconclusive, Rab9 promoter act inconclusive (no result: Luc counter, SMN2 splice enh)
COc1ccc(N=Nc2cc(-c3ccccc3)ccc2O)cc1	FLuc modulator 24µM (no result: Luc counter, SMN2 splice enh)
Cc1ccc(C(=O)Nc2nnc(-c3ccco3)o2)cc1	NPC1 promoter act 3.5µM, FLuc modulator 13µM, SMN2 splice enh 13µM, ELG1 genotox inconclusive, Rab9 promoter act 4µM
COCC(=O)Nc1ccc(OCc2ccccc2)cc1	NPC1 promoter act inconclusive, FLuc modulator inconclusive, SMN2 splice enh 13µM, ELG1 genotox inconclusive, Rab9 promoter act inconclusive
CCOc1ccccc1C(=O)Nc1cc(-c2nc3cccnc3s2)ccc1C	FLuc modulator 9.5µM (no result: NPC1 promoter act, Luc counter, SMN2 splice enh, ELG1 genotox, Rab9 promoter act)
C=CCn1c(-c2ccc(C)cc2)nc2ccccc21	FLuc modulator 11µM, ELG1 genotox inconclusive
Nc1ccc2nc(-c3ccc(O)cc3)sc2c1	FLuc modulator 0.3µM, SMN2 splice enh 1.4µM (no result: NPC1 promoter act, Luc counter, ELG1 genotox, Rab9 promoter act)
O=C(Nc1cccc(-c2nc3cccnc3s2)c1)c1ccc(Cl)nc1	none (no result: Luc counter, SMN2 splice enh)
Cc1cccc(C(c2sc3nc(-c4ccco4)nn3c2O)N2CCOCC2)c1 (stereo unspecified)	none (no result: NPC1 promoter act, Luc counter, SMN2 splice enh, ELG1 genotox, Rab9 promoter act)
CC(=O)NC(Cc1ccccc1)C(=O)OCC(=O)c1ccc(Br)cc1 (stereo unspecified)	none
CCOc1ccccc1C(=O)Nc1cc2c(cc1C)n(C)c(=O)c(=O)n2C	none (no result: NPC1 promoter act, Luc counter, SMN2 splice enh, ELG1 genotox, Rab9 promoter act)
CCc1cccc(-n2c(=O)c3cccnc3n2CC(=O)NCc2ccccc2)c1	none (no result: NPC1 promoter act, Luc counter, SMN2 splice enh, ELG1 genotox, Rab9 promoter act)
Cc1nc2sc3c(c2c(=O)o1)CCCC3	none
CC(C)c1ccc(O)c(O)c(=O)c1 (tested in a mixture with another compound)	none (no result: NPC1 promoter act, FLuc modulator, ELG1 genotox, Rab9 promoter act)
